The whole screen tested about 370,000 compounds, of which about 3,700 (1%) were called active.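 Rule for the calls: active = activation above the mean over all tested compounds plus 3 SD (cut at about 0.9% in these data); inactive = the rest.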 Shown is part of a subset that was picked to be rich in actives.

The assay concerns Nuclear hormone receptor DAF-12 (Strongyloides stercoralis). Briefly: S. stercoralis DAF-12 nuclear receptor activators, primary screen, cell-based, luminescence, HEK293, GRIP1 co-expression, lit1-tk-luc (AID 652126).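 Note: 0% = DMSO-only wells and 100% = 3 µM delta7-dafachronic acid wells.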 Conditions: HEK293 ssDAF-12/GRIP1 lit1-tk-luc reporter, at 6.8 µM, active compounds read high, % of 3 µM dafachronic acid response.
On to `CCCCC(=O)N[C@@H]1CC[C@@]23CCCN2C(=O)CCC[C@H]3[C@H]1C`, for which the activation is -1.42% (inactive).

`NCC(=O)c1cccc2ccc[n+]([O-])c12`: the activation was -0.72% (inactive).

Take `CCOC(=O)C1CCN(C(=O)C(C)(C)NC(=O)Nc2ccccc2Cl)CC1`: the activation is -0.72% (inactive).

Regarding `CC1=C(N2CCN(c3ncccn3)CC2)CCC1=O`, the activation is -1.32% (inactive).

Consider `O=C(CN1CCC(NC(=O)NCc2ccccc2)CC1)Nc1ccc2c(c1)OCCO2`, for which the activation is -1.37% (inactive).

On to `Brc1ccc2nc(N3CCCC3)sc2c1`, for which the activation was 1.8% (active).

For `CN(CCc1ccccc1)c1ccc([N+](=O)[O-])cn1`, the activation was -0.22% (inactive).

For `COC(=O)[C@]12C[C@H](CC(=O)N3CCN(C(=O)C4CC4)CC3)C(=O)N(CCC3=CCCCC3)C1=C[C@H](C(C)C)O[C@@H]2C1CC1`, the activation was -1.07% (inactive).

On to `Cc1nc2ccccc2n1CC(O)c1ccccc1` (stereo not given), for which the activation was -1.14% (inactive).

As for `O=C(CSc1nc2ccccc2s1)N=Nc1c(O)[nH]c2ccccc12`, the activation is -1.23% (inactive).

Consider `Cn1c(-c2ccco2)nc2cc3ccccc3cc21`, for which the activation was 1.86% (active).

For the compound `CCCN(c1ccc(C)cc1)c1nc(=O)c2cccnc2s1`, the activation is 1.12% (active).

On to `COc1ccc(-n2c(SCC(=O)NC3CCCC3)nnc2-c2ccncc2)cc1`, for which the activation was -0.71% (inactive).

On to `Cc1ccc(NC(=O)Cc2cccc(F)c2)c(S(=O)(=O)N2CCOCC2)c1`, for which the activation is -0.55% (inactive).

On to `COc1ccc(NC(=S)N2N=CCC2c2ccccc2)cc1` (stereo not given), for which the activation is 0.28% (inactive).

As for `C/C(=N\NC(=O)c1cccnc1)c1ccc(-n2ccnc2)cc1`, the activation was -1.15% (inactive).

Regarding `Cc1cc(C)n2ncc(C(=O)Nc3ccc4c(c3)OCCO4)c2n1`, the activation was -1.35% (inactive).

On to `Cc1ccc(OCc2nc3ccccc3n2C)cc1`, for which the activation is 0.93% (active).

Regarding `COc1ccc(-n2c(SCC(=O)Nc3ccc(C)c(Cl)c3)nc3ccccc3c2=O)cc1`, the activation was -2.01% (inactive).

As to `O=C(Nc1ccccc1C(=O)N1CCOCC1)c1ccc(Cl)cc1`, the activation is -1.32% (inactive).

Regarding `O=C(c1cc(-c2ccc(O)cc2)on1)N1CCOCC1`, the activation was 1.22% (active).

Turning to `COCc1ccc(C(=O)N2CCc3c([nH]c4ccccc34)C2c2ccccn2)s1` (stereo not given), the activation was -2.05% (inactive).

As for `N#Cc1ccc(C2N=C(c3ccccc3)NO2)cc1` (stereo not given), the activation is 0.03% (inactive).

On to `CC(C)(C)c1ccc(C(=O)Nc2cc(Cl)c(Br)cc2C(=O)O)cc1`, for which the activation is -1.31% (inactive).

`CC(OC(=O)c1cc2ccccc2o1)C(=O)Nc1ccc(N2CCOCC2)cc1` (stereo not given): the activation is -1.36% (inactive).

As for `CC(C)c1ccc(N(C(=O)c2ccco2)C(C(=O)NC2CCCC2)c2cccnc2)cc1` (stereo not given), the activation is -0.62% (inactive).

For `CCCNC(=O)Nc1ccc2c(c1)C(=O)N(C)[C@H]1CC[C@H](CC(=O)NCC3CCCCC3)O[C@@H]1CO2`, the activation is -1.84% (inactive).

`CN(C)CCNC(=O)Cc1ccc([N+](=O)[O-])cc1`: the activation was -0.65% (inactive).

For the compound `CCc1ccc(NC(=O)N2CCc3ccccc3C2)cc1`, the activation is 1.53% (active).

As for `CCOC(=O)[C@@]12CN(C(=O)OC(C)(C)C)CC=C1N(Cc1ccc(OC)cc1)C(=O)[C@H]2CC(=O)NCc1ccc(OC)c(OC)c1`, the activation was -0.75% (inactive).

As for `Cc1cccc(C2c3[nH]c4ccccc4c3CCN2C(=O)c2cc(-c3cccn3C)n[nH]2)n1` (stereo not given), the activation was -0.27% (inactive).

As to `CC(C)Cc1cc(C(=O)Nc2cc(Br)ccc2O)no1`, the activation is -1.29% (inactive).

With `CC(=O)NC(c1cccc(F)c1)c1nc(-c2cccc(F)c2)cs1` (stereo not given), the activation is -0.87% (inactive).

On to `Nc1nc2c(Br)ccc(Br)c2cc1C(=O)NCCc1ccccc1`, for which the activation is -1.14% (inactive).

As to `O=C(OCc1cn(-c2ccc(Cl)c(Cl)c2)nn1)c1ccccc1Cl`, the activation is -1.04% (inactive).

In the case of `COC(=O)C12C=C3CC(c4ccccc4)=C3C(=O)N1Cc1[nH]c3ccccc3c1C2` (stereo not given), the activation was -1.07% (inactive).

As to `COc1ccccc1S(=O)(=O)NCc1ccc(C(=O)N(C)Cc2ccc(F)cc2)cc1`, the activation is -1.02% (inactive).

For `Cc1c(C(=O)Nc2ccccn2)oc2ccc(Br)cc12`, the activation was 1.84% (active).

In the case of `O=C(NCc1ccc(Cl)cc1)C1CCCN(c2nc3ccccc3o2)C1` (stereo not given), the activation was -1.04% (inactive).

Turning to `COc1ccc(C(C(=O)NCc2ccccc2)n2c(=O)c(-c3ccccc3)nc3ccccc32)cc1` (stereo not given), the activation is -0.84% (inactive).

In the case of `CC(CNC(=O)c1ccc(N)cc1)NC(=O)c1ccc(N)cc1` (stereo not given), the activation is -1.71% (inactive).

Turning to `CC(=O)N1CCc2cc(S(=O)(=O)NCCC(=O)N3CCCC3)ccc21`, the activation is -0.66% (inactive).

`C[C@H](C(=O)N(C)c1ccccc1)[C@@H](O)c1ccc(Cl)cc1`: the activation was -1.24% (inactive).

Consider `COc1cccc(CNC(=O)C2CCCN(c3nc4ccccc4o3)C2)c1OC` (stereo not given), for which the activation is 1.04% (active).

For the compound `O=C(C1CCN(C2CCN(Cc3ccc4cc(F)ccc4n3)CC2)CC1)N1CCCC1`, the activation was 0.06% (inactive).

Take `c1ccc(-c2cc(-c3ccccc3)[nH]n2)cc1`: the activation is 2.27% (active).

On to `CCCn1nc(C(=O)Nc2ccc3nc(C)sc3c2)c2ccccc2c1=O`, for which the activation is 8.45% (active).

With `N#Cc1c(NC(=O)c2ccc(N3CCOCC3)c([N+](=O)[O-])c2)sc2c1CCCC2`, the activation is -1.7% (inactive).

Consider `Cc1ccccc1CSc1nnc(Cn2c(=O)sc3ccccc32)n1C`, for which the activation was -1.22% (inactive).

`c1ccc(Nc2nc(-c3ccncc3)cs2)nc1`: the activation is 1.1% (active).

In the case of `CCCCOCCCNC(=O)C[C@H]1C[C@@]2(C(=O)OC)C(=C[C@H](C(C)(C)C)O[C@@H]2C)N(CCc2ccc(OC)c(OC)c2)C1=O`, the activation is -1.19% (inactive).

Consider `C=CCN1C(=O)[C@@H](CC(=O)NCCCCc2ccccc2)[C@]2(C(=O)OCC)CCCCC/C=C/12`, for which the activation was -1.06% (inactive).

As to `c1ccc(-c2csc(N3CCc4ccccc4C3)n2)cc1`, the activation was 0.8% (inactive).

`Cc1cc(=O)[nH]c(SCC(=O)Nc2ccc(Cl)cc2C)n1`: the activation is -1.2% (inactive).

Take `CN(Cc1nc2ccccc2s1)C(=O)c1ccc(F)cc1`: the activation is 1.11% (active).

Regarding `Cc1c(C(N)=O)sc2ncn(CCOc3ccccc3)c(=O)c12`, the activation was -2.14% (inactive).

Consider `CC(=O)Nc1nc2ncccn2c1-c1ccc(C(F)(F)F)cc1`, for which the activation is -0.67% (inactive).

Turning to `C=CCN1C(=O)[C@@H](CC(=O)N2CCN(C(=O)c3ccco3)CC2)[C@]2(C(=O)OC)CCCCC=C12`, the activation was -0.85% (inactive).

For `CC(=O)C1(C(=O)Nc2nccs2)CC(c2ccccc2C(F)(F)F)=NO1` (stereo not given), the activation is -1.38% (inactive).

In the case of `CCN(CC)CC(=O)Nc1sc2c(c1C(=O)c1ccccc1C)CCC2`, the activation is -1.11% (inactive).

Take `CC(C)[C@@H]1NC(=O)c2cc([N+](=O)[O-])cc(I)c2NCCC[C@@H](C(=O)NC(CC(=O)O)C(N)=O)NC(=O)[C@H](CO)NC1=O` (stereo not given in full): the activation was -1.32% (inactive).

As to `CNC(=O)COc1ccc(S(=O)(=O)Nc2ccccc2)cc1`, the activation is -0.41% (inactive).

With `C=CCN1C(=O)[C@H](CC(=O)NCCCN2CCCC2=O)[C@@]2(C(=O)OCC)CCCC=C12`, the activation is -0.32% (inactive).

Take `CCCCn1nc(C(=O)Nc2cccc(C(=O)NC3CC3)c2)c2ccccc2c1=O`: the activation is -1.7% (inactive).

As for `Cn1c(=O)[nH]c(=O)c2c1nc(CN1CCN(c3ccccc3F)CC1)n2CCc1ccccc1`, the activation is -1.22% (inactive).

Take `Cc1ccsc1/C=N/NC(=O)Cc1cc(=O)[nH][nH]1`: the activation was 1.42% (active).

Take `COc1ccc(C2CC(c3cccs3)=NN2c2nc(C)c(C(C)=O)s2)cc1OC` (stereo not given): the activation was -0.94% (inactive).

On to `CCOc1ccc(NC(=O)c2ccc(CSc3nnnn3C)cc2)cc1`, for which the activation is -1.09% (inactive).

With `CC(C)(COC(=O)Nc1ccccc1)COC(=O)Nc1ccccc1`, the activation was -0.77% (inactive).

`COC(=O)[C@]1(C#N)CC(=O)N(CC2CCCCC2)[C@@H]1c1ccccc1`: the activation was 0.53% (inactive).

Regarding `S=C(NN=Cc1ccccn1)Nc1ccccn1`, the activation was 1.63% (active).

For the compound `O=C(NCC1COc2ccccc2O1)c1ccc(NC(=O)c2cc(F)ccc2F)cc1` (stereo not given), the activation was -0.55% (inactive).

As to `COc1ccc(C2Nc3ccccc3C(=O)N2Cc2cccs2)cc1COc1c(C)cccc1C` (stereo not given), the activation is -0.82% (inactive).

As to `COc1ccccc1C(=O)N/C(=C/c1ccc2c(c1)OCO2)C(=O)Nc1cccc(C(=O)O)c1`, the activation is -0.63% (inactive).

Turning to `Cc1ccccc1NC(=O)Cn1nnc(-c2ccccc2F)n1`, the activation was -0.75% (inactive).

Regarding `COc1cccc(-c2cc3nc(NCCOc4ccccc4Cl)n(C)c(=O)c3s2)c1`, the activation was -1.7% (inactive).

Regarding `CCCCCN1CCCCC(NC(=O)C(C)CCC)C1=O` (stereo not given), the activation was -1.23% (inactive).

As to `Cc1ccc(-c2nc3ccccc3[nH]2)cc1N`, the activation is 2.5% (active).

With `COc1ccccc1Cc1c(-c2ccc(F)cc2)nc2ccc(C)cn12`, the activation was 0.07% (inactive).

Take `CC(C)(C)NC(=O)Cn1cnc2cc([N+](=O)[O-])ccc2c1=O`: the activation is -1.52% (inactive).

Take `c1ccc2sc(NN=C3CCCC3)nc2c1`: the activation is 1.21% (active).

Take `CC(C)(O)C#Cc1ccc(C(=O)N2CCC(C(N)=O)(N3CCCCC3)CC2)cc1`: the activation is 1.03% (active).

For `CCOC(=O)c1c(NC(=S)SC)sc(C(=O)N2CCc3ccccc3C2)c1C`, the activation was -0.64% (inactive).

`C=CCN1C(=O)[C@@H](CC(=O)NCCCOCCCC)[C@]2(C(=O)OCC)CCCCC/C=C/12`: the activation is -0.98% (inactive).

In the case of `COC(=O)c1sccc1N/N=C(\C)c1ccc(F)c(Cl)c1`, the activation was -1% (inactive).

Take `CCOC(=O)C(NC(=O)CC(C)C)(Nc1sc2c(c1C(N)=O)CCCC2)C(F)(F)F` (stereo not given): the activation is -0.54% (inactive).

Consider `O=C(NCc1cccs1)C1CCN(S(=O)(=O)c2ccccc2[N+](=O)[O-])CC1`, for which the activation was -1.16% (inactive).

With `CCN(CC)S(=O)(=O)c1ccc(NC(=O)c2cnc(C)cn2)cc1`, the activation was 1.35% (active).

Regarding `O=C(CN1CCSCC1)N/N=C/c1ccc(F)cc1F`, the activation was -1.01% (inactive).

As for `CCCCN1CCN(C(=O)c2ccc3c(c2)NC(=O)C(C)(C)O3)CC1`, the activation was -1.34% (inactive).

These data come from PubChem BioAssay AID652126 (The Scripps Research Institute Molecular Screening Center, 2013).
